The text below walks through data of PubChem BioAssay (NCATS).

Records with an inconclusive call do not appear. Values without a mark were called inactive. The source made the active and inactive calls. Unless noted, the call rests on the fitted dose curve; in most records, active means well fitted curve in the direction sought with a large enough effect; inconclusive means small, poorly fitted or top-dose-only effect, or another doubt; inactive means no such curve, though single readings can be large; an effect the other way counts as inactive or inconclusive.

Experiment [1] deals with Cellular tumor antigen p53 (Homo sapiens) (UniProt P04637). Nature of the experiment: Primary qHTS for small molecule compounds that upregulate eGFP-tagged delta133p53alpha (in N-terminal) cells. (AID 2060322).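 Further: cells pre-induced with doxycycline then dosed without doxycycline; series mostly up to about 56 µM; 0% = DMSO vehicle and 100% = reference activator; nearly all actives have a fitted effect of over 75% in size.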 The note with it: NCI-H358 eGFP-delta133p53alpha fluorescence, 24 h; activation: active compounds read high. An outline of the steps:
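NCI-H358 cells pre-induced 24 h with 10 ng/ml doxycycline for eGFP-delta133p53alpha, plated dox-free and exposed 24 h at 37C to titrated compounds. Fixed, Hoechst-stained; gated GFP peak intensity by laser scanning cytometry, normalized to DMSO (0%) and 57.5 uM 5-azacytidine (100%).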

The target in experiment [2] is Aldehyde dehydrogenase, mitochondrial (Homo sapiens) (UniProt P05091). The experiment in a line: qHTS for Inhibitors of the Aldehyde Dehydrogenase Family (ALDH2) Confirmatory screens (AID 2061303; active means well fitted inhibition curve with a large enough effect; title and protocol of this record describe different tests; further: nearly all actives have a fitted effect of over 45% in size; further: potency means the concentration at half of the fitted maximal effect). In general terms: qHTS replaces the single test concentration by a dilution series.
Experiment [3] has the same target. The experiment in a line: qHTS for Inhibitors of the Aldehyde Dehydrogenase Family (ALDH2) Primary screen (AID 2061308).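 Further: plate controls were vehicle for no effect and reference inhibitor for full effect; nearly all actives have a fitted effect of over 55% in size.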
Experiment [4] addresses Retinaldehyde dehydrogenase 3 (Homo sapiens) (UniProt P47895). Nature of the experiment: qHTS for Inhibitors of the Aldehyde Dehydrogenase Family (ALDH1A3) Confirmatory screens (AID 2061311). Further: nearly all actives have a fitted effect of over 60% in size. Further: potency means the concentration at half of the fitted maximal effect.
Experiment [5] shares this target. The experiment in a line: qHTS for Inhibitors of the Aldehyde Dehydrogenase Family (ALDH1A3) Validation screen (AID 2061312). Further: nearly all actives have a fitted effect of over 45% in size. Further: potency means the concentration at half of the fitted maximal effect.
For experiment [6], the target named is Retinal dehydrogenase 2 (Homo sapiens) (UniProt O94788). Nature of the experiment: qHTS for Inhibitors of the Aldehyde Dehydrogenase Family (ALDH1A2) Confirmation screens (AID 2061314). Further: nearly all actives have a fitted effect of over 65% in size. Further: potency means the concentration at half of the fitted maximal effect.
Experiment [7] has as its target Retinaldehyde dehydrogenase 3 (Homo sapiens) (UniProt P47895). Nature of the experiment: qHTS for Inhibitors of the Aldehyde Dehydrogenase Family (ALDH1A3) Primary screen (AID 2061315). Further: potency means the concentration at half of the fitted maximal effect.
Experiment [8] deals with Aldehyde dehydrogenase 1A1 (Homo sapiens) (UniProt P00352). Nature of the experiment: qHTS for Inhibitors of the Aldehyde Dehydrogenase Family (ALDH1A1) Confirmatory screens (AID 2061316). Further: nearly all actives have a fitted effect of over 65% in size. Further: potency means the concentration at half of the fitted maximal effect.
A short description of experiment [9]: qHTS for Inhibitors of the Aldehyde Dehydrogenase Family (ALDH1A2, ALDH1A3, ALDH2, ALDH3A1) (AID 2061307). Further: nearly all actives have a fitted effect of over 50% in size. On Potency: test system not described further here; potency means the concentration at half of the fitted maximal effect.
Experiment [10] in a line: BET inhibitor-based combinations targeting novel dependencies in MECOM-rearranged (r) AML: SET-2 cell line (AID 2202231).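 Further: plate controls were DMSO treated cells for no effect and wells without cells for full effect; nearly all actives have a fitted effect of over 35% in size.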 Particulars: SET-2 AML cells viability, CellTiter-Glo luminescence, 48 h; viability: active compounds read low, series mostly up to about 46 µM. The method, boiled down:
(§1)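 AML cell lines seeded at 500 cells/well, treated with 11-point dose curves for 48 h. Viability by CellTiter-Glo luminescence, normalised to DMSO and empty wells; activity expressed as AUC and per-cell-line Z-transformed AUC.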

Experiment [11] in a line: BET inhibitor-based combinations targeting novel dependencies in MECOM-rearranged (r) AML: OCI-AML3 cell line (AID 2202232).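 Further: series mostly up to about 46 µM; plate controls were DMSO vehicle wells for no effect and wells without cells for full effect; nearly all actives have a fitted effect of over 35% in size.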 Particulars: Potency: OCI-AML3 viability. An outline of the steps: as §1
Experiment [12] is described as follows: BET inhibitor-based combinations targeting novel dependencies in MECOM-rearranged (r) AML: MV-4-11 cell line (AID 2202233).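 Further: plate controls were DMSO for no effect and blank wells for full effect; nearly all actives have a fitted effect of over 45% in size.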 The method, boiled down: (§2)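 Cells at 500/well were exposed for 48 hr to MIPE v5.0 drugs as 11-point dose curves. Viability was read by CellTiter-Glo luminescence and normalized to DMSO and empty-well controls. Activity was expressed as AUC and per-cell-line Z-AUC.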

A short description of experiment [13]: BET inhibitor-based combinations targeting novel dependencies in MECOM-rearranged (r) AML: UCSD-AML1 cell line (AID 2202235).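 Further: series mostly up to about 46 µM; plate controls were DMSO vehicle wells for no effect and blank wells for full effect; nearly all actives have a fitted effect of over 40% in size.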 An outline of the steps: as §2
The nature of experiment [14]: BET inhibitor-based combinations targeting novel dependencies in MECOM-rearranged (r) AML: AML-194 cell line (AID 2202237;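 further: plate controls were vehicle wells for no effect and wells without cells for full effect; nearly all actives have a fitted effect of over 40% in size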). An outline of the steps:
as §1

Sequence of Cellular tumor antigen p53 (Homo sapiens) (P04637 whole entry, looked up): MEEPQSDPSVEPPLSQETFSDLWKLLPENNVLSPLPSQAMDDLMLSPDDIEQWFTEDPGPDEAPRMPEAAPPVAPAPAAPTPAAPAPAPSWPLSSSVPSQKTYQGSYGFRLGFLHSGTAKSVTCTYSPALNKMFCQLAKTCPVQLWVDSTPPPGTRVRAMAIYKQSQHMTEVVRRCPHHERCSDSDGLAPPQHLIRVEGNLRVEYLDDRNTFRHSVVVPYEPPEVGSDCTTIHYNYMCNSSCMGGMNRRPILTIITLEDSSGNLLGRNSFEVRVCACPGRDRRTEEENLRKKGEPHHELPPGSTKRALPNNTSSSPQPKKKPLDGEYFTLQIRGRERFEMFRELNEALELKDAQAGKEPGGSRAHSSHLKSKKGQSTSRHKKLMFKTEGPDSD

Regarding `O=C(Nc1ccccc1)N1CCN(Cc2ccc3ccccc3n2)CC1`, the activation in experiment [1] is 8.59%. Besides, the Potency result in [2], in experiment [3], in experiment [4], in experiment [5], in experiment [6] and in experiment [7] was “inactive” throughout. In addition, the Potency entry in [8] was “inactive”.

Consider `CO/N=C(/C(=O)N[C@@H]1C(=O)N2C(C(=O)O)=C(Cn3ccc(=N)n3CCO)CS[C@H]12)c1csc(N)n1`, for which the activation in experiment [1] is 2.39%. Moreover, the Potency entry in experiment [2], in [9], in experiment [5], in experiment [6] and in [7] was “inactive” throughout.

For `COC(=O)c1ccc(O[C@@H]2O[C@H](CO)[C@@H](O)[C@H](O)[C@H]2O)c(OC)c1`, the activation in experiment [1] is -13.4%. Besides, the Potency entry in experiment [2] and in experiment [3] was “inactive” each time. For the same molecule, the Potency in experiment [4] is 17.5 µM (active).

In general, viability refers to a read-out of living cells in per cent, often relative to untreated cells. `O=C(O)c1cnn(-c2nc3cc(OC(F)(F)F)c(Cl)cc3[nH]2)c1`: the activation in experiment [1] was -9.67%. The Potency entry in experiment [2], in experiment [6], in experiment [8], in [11], in experiment [12] and in [13] was “inactive” throughout. In addition, the Potency entry in experiment [14] was “inactive”. The Potency in experiment [9] is 13.5 µM (active); in [4] it was 3.18 µM (active); in experiment [7], 10 µM (active). Besides, in experiment [10], the viability was 119%.

Regarding `CCOC(=O)c1cccc(CNc2ccc(N(C)C(=O)Nc3ccccc3)cc2)c1`, the activation in experiment [1] was -12.9%. Also, the Potency entry in [2], in [9], in experiment [4], in [6] and in experiment [8] was “inactive” each time.

For the molecule `Fc1ccc(N2CCN(CCC3OCCc4ccccc43)CC2)cc1` (stereo not drawn), in experiment [1], the activation was -6.21%. The Potency result in experiment [2], in experiment [9] and in experiment [8] was “inactive” throughout.

As for `CCCN1CCC=C(c2cc(-c3ccc(C)cc3)no2)C1`, the activation in [1] was 2.86%. The Potency result in experiment [2], in experiment [9], in [7] and in experiment [8] was “inactive” each time. Moreover, the Potency in [5] was 25.1 µM (active).

For the molecule `CN(C)c1ccc(C2O[C@@H](c3ccccc3)C[C@H](c3ccccc3)O2)cc1` (stereo partly drawn), the activation in [1] is -3.34%. For the same molecule, the Potency was 3.55 µM (active) in experiment [2]; 3.57 µM (active) in experiment [9]; 3.55 µM (active) in experiment [4]; 44.7 µM (active) in experiment [5]; 10 µM (active) in experiment [6]; 10 µM (active) in experiment [8].
